# Screening results from PubChem BioAssay.
# RecA splice inh: Mtb RecA intein splicing inhibition; P9WHJ3; inhibition, % (no concentration beside the values); actives 0.75% (n = 290,000); cell-free RecA intein splicing, fluorescence; in the data active = inhibition above about 30%;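 also: 0% = vehicle wells and 100% = reference inhibitor control wells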
# Mtb FBA inh: Mtb fructose-bisphosphate aldolase inhibition; P9WQA3; purified M. tuberculosis FBA, fluorescence read-out; inhibition, % at 1 µM; actives 2.3% (n = 360,000); in the data active = inhibition above about 27%;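 also: 0% = vehicle and 100% = reference inhibitor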
# GDH-TPI counter: inhibits GDH-TPI coupling enzymes, artifact for Mtb FBA screen; GDH-TPI coupled enzyme counterscreen, NADH absorbance; actives 1.2% (n = 360,000); inhibition, % at 4.8 µM; in the data active = inhibition above about 30%;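 also: 0% = DMSO wells and 100% = wells lacking the enzyme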
# BH1578 lux ind: inducers of Vibrio cholerae quorum light production without autoinducers | V. cholerae BH1578 lux reporter, luminescence, 6 h | activation, % at 18.7 µM | actives 0.16% (n = 350,000) | AID 588436; in the data active = activation mostly above about 9.7%, no sharp cut-off
# Rv3671c protease: Rv3671c (M. tuberculosis) protease inhibition; P9WHR9; inhibition, % at 5.96 µM; actives 0.048% (n = 320,000); AID 2606; in the data active = inhibition above about 38%;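 also: extracellular domain of Rv3671c used as enzyme; 0% = enzyme with DMSO and 100% = no enzyme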
# UGM FP inh: blocks M. tuberculosis UGM enzyme | P9WIQ1 | purified UGM, fluorescence polarization probe displacement | inhibition, % at 10 µM | actives 0.06% (n = 320,000) | AID 504406; in the data active = inhibition above about 10%, passing the limit was not always enough
# * marks the source's active call; other numbers are inactive results; i = inactive; . = no result shown; + = active, no number. An excerpt weighted towards active compounds, which were near 4.1% of everything screened.
SMILES,RecA splice inh,Mtb FBA inh,GDH-TPI counter,BH1578 lux ind,Rv3671c protease,UGM FP inh
Cc1c(C(=O)Nc2ccc(S(=O)(=O)N3CCOCC3)cc2)cccc1[N+](=O)[O-],2,+,6,-1,-3,-4
CCCCNc1ccc2c(c1)C1CC2CCN1C(=O)OCc1ccccc1 (configuration not stated),.,0,-19,3,.,.
Cc1cc(C)c(S(=O)(=O)n2c([N+](=O)[O-])cnc2C)cc1C,-1,0,6,0,2,10*
CC(=O)Oc1ccc2c(=O)c(/C=N/c3cc(=O)[nH]c(=S)[nH]3)coc2c1,0,-3,54*,0,-7,-1
Cc1nn(C2CCS(=O)(=O)C2)c2nc(C3CC3)cc(C(=O)Nc3cccc(C#N)c3)c12 (configuration not stated),.,5,10,-11,.,.
COc1ccc([N+](=O)[O-])cc1-c1[nH]c(-c2ccc(C(=O)O)cc2)nc1-c1ccccc1,2,3,37*,-1,-4,2
S=C1CCC(c2ccc(Br)cc2)=NN1c1ccccc1,1,-1,33*,0,-8,3
CC1=CC(=C2C(=O)NC(=S)NC2=O)C=C(C(F)(F)F)N1Cc1ccccc1,-5,-1,16,267*,0,3
Cc1cc2cc3c(=O)[nH]c(=O)[nH]c3nc2cc1C,-5,.,.,.,-2,-2
N#Cc1cnn2c(C(F)(F)F)cc(-c3ccccc3)nc12,1,7,15,2,-14,2
Cc1ccc(-c2nnc(NC3CCCC3)s2)cc1,4,8,0,0,-6,2
CCc1nc2c(OCCOc3ccccc3)cccn2c1N(C)C(=O)C1CC1,.,-2,0,-1,.,.
CCC(C)C(NS(=O)(=O)c1ccc(C)cc1)C(=O)Oc1ccc2c3c(c(=O)oc2c1)CCC3 (configuration not stated),6,37*,4,-2,-18,1
CCC(C)NC(=O)c1c(N)n(CC2CCCO2)c2nc3ccccc3nc12 (configuration not stated),-79,87*,1,0,-41,0
CC(=O)Nc1cc(C(F)(F)F)ccc1N1CCOCC1,1,0,7,-3,0,-1
COc1ccc(C=O)cc1CSc1ccccn1,-1,-2,-6,1,-5,0
COc1cc(/C=N/NC(=O)c2cc(-c3cccs3)nc3ccccc23)ccc1O,1,7,56*,0,-8,2
CC(C)(C)OC(=O)N/N=C\C=C\c1ccc2c(c1)OCO2,.,-1,26,-3,3,-2
O=c1[nH]c(NCCCO)nc2c1C1(CCCC1)Cc1ccccc1-2,-1,184*,4,1,-12,6
CS(=O)(=O)Nc1ccc(-c2cccc3nccn23)cc1,.,162*,9,1,.,.
CC1Cc2nc(SCC(=O)NCc3ccccc3)n(Cc3ccccc3)c(=O)c2S1 (configuration not stated),6,2,34*,-2,-6,0
CCc1nn(CCCC(=O)NCc2ccccc2C)c(=O)c2cc3occc3n12,1,3,3,0,-10,2
CCN(CC)c1ccc(-c2nc3cnccc3n2C)cc1,-2,9,31*,0,-4,.
Cc1ccc(OCC(=O)N2CCC(Cc3ccccc3)CC2)c([N+](=O)[O-])n1,.,3,4,1,6,0
CN(C)C(=O)/C(=C/c1ccc(-c2cccc([N+](=O)[O-])c2)o1)NC(=O)c1ccccc1,1,-3,53*,0,-3,0
SMILES,RecA splice inh,Mtb FBA inh,GDH-TPI counter,BH1578 lux ind,Rv3671c protease,UGM FP inh
CC1(C)CC(=O)C=C(c2n[nH]nc2C2=CCCCC2)C1,.,-6,10,i,.,.
O=C(CCN1C(=O)S/C(=C\C=C\c2ccccc2)C1=O)Nc1ccc(O)cc1,6,-1,25,i,-9,1
COCCNc1oc(-c2ccc(Cl)cc2)nc1C#N,-1,+,37*,0,.,.
CCOc1ccc(/C=N/NC(=O)c2ccc3nc[nH]c3c2)cc1OC,.,4,42*,i,.,.
O=C(NCCC(=O)N1CCN(c2ccccc2F)CC1)c1ccco1,-4,1,4,i,0,0
CN(C)c1ccc(C(=O)N/N=C/c2ccccn2)cc1,0,1,35*,-1,5,2
O=C(O)c1ccc(/C=N/Nc2ncc(C(F)(F)F)cc2Cl)cc1,-4,-1,37*,-4,1,-2
O=C1c2ccccc2-c2c1nc1c([n+]2[O-])CCCC1,37*,-1,-6,-3,-2,2
c1cc2c(cc1N1CCCCC1)CNCc1cnnn1-2,.,-3,.,.,.,.
COc1ccc(C(=O)N/C(=C\c2ccco2)C(=O)NCCN2CCOCC2)cc1,1,-3,11,i,3,2
COC(CN(C(=O)CCl)C(C(=O)NC1CCCC(C)C1C)c1ccc(C)cc1)OC (configuration not stated),45*,1,+,0,-8,0
CN1CCC(NC(=O)Cc2c(F)cccc2Cl)CC1,1,0,7,i,1,0
CN(C)c1ccc(C=NCCC2(O)CCOC(C)(C)C2)cc1 (configuration not stated),-2,2,40*,i,-12,-1
O=S(=O)(c1ccccc1)c1cnc2ccccc2c1,-4,-2,5,i,14,-1
O=C1OC(c2ccccc2)=N/C1=C\N1CCCCC1,4,-3,41*,-2,-3,0
Cc1ccc(CN2CCN(C(=O)CC(C)C)CC2)cc1,-2,2,16,-1,-1,1
O=S(=O)(Nc1nc2ccccc2nc1NCC1CCCO1)c1ccc(F)cc1 (configuration not stated),-1,9,28,i,10,1
CC(=O)N1CCC2(CC1)C(C#N)=C(N)Oc1n[nH]c(C(F)(F)F)c12,-10,3,0,i,7,1
Cc1cc(C)c(S(C)(=O)=O)c(Oc2ccc(F)cc2)n1,-2,1,-1,i,7,-3
O=C(N/N=C/c1cccc([N+](=O)[O-])c1)c1cc2c(ccc3ccccc32)o1,-3,2,-1,.,8,1
COc1ccc(CCNC(=S)N2CCN(S(=O)(=O)c3ccccc3)CC2)cc1,1,0,6,i,4,-2
Cc1ccc(C)c(Cn2c(O)c(N=NC(=S)Nc3ccccc3F)c3ccccc32)c1,-3,0,-3,80*,-2,1
N#C/C(=C\c1cn(-c2ccccc2)nc1-c1cccnc1)c1nnc2n1CCCCC2,3,3,39*,-1,4,2
O=C(N/N=C/C=C/c1ccco1)c1cccnc1,3,-4,38*,0,-12,0
